Source: PubChem BioAssay
LANA-H2A inh: blocks KSHV LANA binding to histone H2A/H2B. inhibition, % (concentration not given with the values). cell-free LANA-H2A/H2B peptide, fluorescence polarization. 320,000 compounds, 0.6% hits. AID 2629. Q9QR71; in the data active = inhibition mostly above about 10%, no sharp cut-off; inactive = mostly below about 6.7%
Target sequence (Q9QR71 whole entry, looked up): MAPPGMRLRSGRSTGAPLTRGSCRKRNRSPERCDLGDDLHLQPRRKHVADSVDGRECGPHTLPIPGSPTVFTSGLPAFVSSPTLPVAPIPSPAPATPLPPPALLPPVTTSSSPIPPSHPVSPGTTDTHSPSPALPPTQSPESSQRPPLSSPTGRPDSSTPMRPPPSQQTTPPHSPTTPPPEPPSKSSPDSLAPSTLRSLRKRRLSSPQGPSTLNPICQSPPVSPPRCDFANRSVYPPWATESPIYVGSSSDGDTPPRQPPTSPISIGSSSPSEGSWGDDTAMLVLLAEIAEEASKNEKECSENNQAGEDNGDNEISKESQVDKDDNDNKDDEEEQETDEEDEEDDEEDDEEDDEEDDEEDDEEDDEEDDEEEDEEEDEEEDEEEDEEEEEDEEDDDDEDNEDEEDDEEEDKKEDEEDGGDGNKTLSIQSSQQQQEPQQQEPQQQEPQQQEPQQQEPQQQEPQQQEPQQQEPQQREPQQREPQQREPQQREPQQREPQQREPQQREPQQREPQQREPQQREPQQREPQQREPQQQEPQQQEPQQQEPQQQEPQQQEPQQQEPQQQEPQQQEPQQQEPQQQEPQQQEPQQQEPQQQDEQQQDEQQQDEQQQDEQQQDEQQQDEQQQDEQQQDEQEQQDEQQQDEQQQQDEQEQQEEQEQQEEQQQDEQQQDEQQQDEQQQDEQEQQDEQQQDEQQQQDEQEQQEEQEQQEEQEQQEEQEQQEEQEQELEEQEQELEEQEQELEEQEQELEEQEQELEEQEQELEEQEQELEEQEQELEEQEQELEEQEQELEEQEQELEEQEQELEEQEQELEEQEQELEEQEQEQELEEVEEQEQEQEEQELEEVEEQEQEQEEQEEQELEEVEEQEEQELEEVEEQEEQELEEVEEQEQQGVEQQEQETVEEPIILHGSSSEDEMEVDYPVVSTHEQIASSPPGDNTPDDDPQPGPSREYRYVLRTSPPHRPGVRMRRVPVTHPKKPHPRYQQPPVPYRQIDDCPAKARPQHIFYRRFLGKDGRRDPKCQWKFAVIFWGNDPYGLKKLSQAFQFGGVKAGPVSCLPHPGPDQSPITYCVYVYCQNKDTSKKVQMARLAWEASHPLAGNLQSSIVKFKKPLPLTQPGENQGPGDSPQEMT
HDAC3 inh: human HDAC3 inhibition; O15379; recombinant HDAC3, fluorogenic peptide/trypsin coupled, fluorescence; inhibition, % at 8.3 µM; 320,000 compounds, 0.15% hits; AID 2718; in the data active = inhibition above about 26%, passing the limit was not always enough
CTSL1 counter: blocks F. hepatica cathepsin L1 in PFM18AAP counter-screen; recombinant F. hepatica cathepsin L1, Z-Leu-Arg-MCA fluorescence; inhibition, % at 5.96 µM; 300,000 compounds, 0.49% hits; AID 1906;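 active = inhibition above the mean of all tested compounds plus 3 SD, set per screening campaign, cut at about 17% in these data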;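 note: 0% = plate median of test compound wells and 100% = 1 µM Z-Phe-Ala-diazomethylketone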
HTR2A ag: mouse HTR2A agonism via beta-arrestin recruitment; P35363; CHO-K1 mHTR2A beta-arrestin complementation, luminescence; percent of 30 µM serotonin response; activation, % at 7.6 µM; 360,000 compounds, 0.66% hits;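 active = activation above a run cutoff, the mean activation of all tested compounds plus 3 SD, cut at about 14% in these data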;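 note: 0% = plate median of compound wells and 100% = 30 µM serotonin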
* = called active by the depositor. Rows were chosen to be rich in hits. Some 1.7% of all compounds tested hit in one or more screens of this group.

Screening Cn1cccc1CC(=O)NNC(=O)Nc1ccc(Cl)cc1 returned LANA-H2A inh 75.5*, HDAC3 inh 3.6, CTSL1 counter 0.2 and HTR2A ag 3.2.
For C[C@H]1CN([C@@H](C)CO)C(=O)c2cccc(NC(=O)Nc3ccc(C(F)(F)F)cc3)c2O[C@@H]1CN(C)C(=O)Nc1ccc(F)cc1 the results were LANA-H2A inh 4.0, HDAC3 inh 35.3* and HTR2A ag -9.9.
`CCN(CC)c1ccc(C(=O)NNC(=O)CCl)cc1` gave LANA-H2A inh -0.8, HDAC3 inh 12.0, CTSL1 counter 58.2* and HTR2A ag -13.0.
CCCC(=O)Nc1sc(Cc2ccccc2)c(C)c1C(N)=O was read as LANA-H2A inh 0.1, HDAC3 inh 3.9, CTSL1 counter 7.0 and HTR2A ag -1.5.
`C#CCOCCOCCOCCNc1nc(N2CCN(C(=O)[C@H]([C@@H](C)CC)n3cc([C@@H](N)Cc4ccc(O)cc4)nn3)CC2)nc(N2CCN(C(=O)[C@H](CCCCN)n3cc([C@@H](N)CC(C)C)nn3)CC2)n1` gave LANA-H2A inh -0.5, HDAC3 inh -2.4 and CTSL1 counter 28.0*.
Screening Cc1sc(NC(=O)CCl)c(C(=O)c2ccccc2)c1C returned LANA-H2A inh -5.2, HDAC3 inh 3.1, CTSL1 counter 53.1* and HTR2A ag -1.9.
`C[C@]12c3[nH]c4ccccc4c3CCN1C(=O)C(CC(=O)NCc1cccc(C(F)(F)F)c1)C[C@@H]2C(=O)N1CCCCC1` (some centres not stated) gave LANA-H2A inh -1.7, HDAC3 inh inconclusive and HTR2A ag 5.2.
CCn1c(CN2CCOCC2)nnc1SCC(=O)Nc1ccccc1C was read as LANA-H2A inh 127.1*, HDAC3 inh -2.5, CTSL1 counter -2.6 and HTR2A ag -2.0.
CCCC(=O)Nc1ccc(NC(=O)c2ccccn2)cn1 was read as LANA-H2A inh 39.0*, HDAC3 inh -0.4, CTSL1 counter 1.3 and HTR2A ag 0.1.
`C/C(=N\Nc1ccc(Cl)c(C(=O)O)c1)c1ccc(N2CCOCC2)cc1` gave LANA-H2A inh 10.6*, HDAC3 inh 2.9, CTSL1 counter 2.4 and HTR2A ag -0.7.
`O=C(c1ccco1)N1CCCC(c2nc3c(nnn3Cc3ccc(F)cc3)c(=O)[nH]2)C1` (configuration not stated) gave LANA-H2A inh -5.1, HDAC3 inh -1.6, CTSL1 counter 1.5 and HTR2A ag -1.9.
`Cc1cc(C(C)(C)C)c(OC(=O)[C@@H]2OC(c3ccccc3)=C[C@H]2c2ccccc2)c(C(C)(C)C)c1` gave LANA-H2A inh 4.8, HDAC3 inh -3.5 and HTR2A ag 7.7.
For Cc1cc(C)c(S(=O)(=O)/N=C2\C=C(Nc3ccc(C(=O)O)cc3)C(=O)c3ccccc32)c(C)c1 the results were LANA-H2A inh 5.4, HDAC3 inh 3.9, CTSL1 counter 25.1* and HTR2A ag -3.6.
`COc1cc(SC)ccc1C(=O)NCC1CCCCC1` gave LANA-H2A inh 0.8, HDAC3 inh -2.1, CTSL1 counter 7.3 and HTR2A ag 3.0.
O=S(=O)(NCCc1ccc(F)cc1)c1cc(C(F)(F)F)ccc1Br was read as HTR2A ag 2.5.
Screening CC[C@]12c3[nH]c4ccccc4c3CCN1C(=O)C(CC(=O)NCc1ccc(OC)c(OC)c1)C[C@@H]2C(=O)N1CCN(C(=O)C2CC2)CC1 (some centres not stated) returned LANA-H2A inh 0.1, HDAC3 inh -4.5 and HTR2A ag -2.2.
Screening Cc1c(Cl)cccc1N(CC(=O)N1CCCCCC1)S(C)(=O)=O returned LANA-H2A inh -4.5, HDAC3 inh -1.6, CTSL1 counter 1.6 and HTR2A ag 1.9.
For Cn1cc(C(=O)c2ccc(Cl)cc2Cl)cc1C(=O)N/N=C(\N)COc1ccc(F)cc1 the results were LANA-H2A inh 0.2, HDAC3 inh -1.7, CTSL1 counter -0.5 and HTR2A ag -5.0.
For CN(Cc1c(F)cccc1Cl)C(=O)CCc1c[nH]c2ccccc12 the results were LANA-H2A inh -3.9, HDAC3 inh 4.2, CTSL1 counter 2.8 and HTR2A ag 2.0.
Cn1c(=O)c(NCCc2ccccc2)c2c3c(cccc31)C(=O)c1ccccc1-2 was read as LANA-H2A inh 128.0*, HDAC3 inh 0.4, CTSL1 counter 0.6 and HTR2A ag 0.0.
Screening CCOC(=O)C1=C(C)NC(=O)NC1c1ccc(-c2ccc(Cl)cc2)o1 (configuration not stated) returned LANA-H2A inh -3.5, HDAC3 inh 50.5*, CTSL1 counter 0.0 and HTR2A ag -2.1.
Cc1c(C(=O)N2CCCCC2)c(S(=O)(=O)N2CCN(c3ccccc3F)CC2)c(C)n1C was read as LANA-H2A inh -0.5, HDAC3 inh -2.9, CTSL1 counter -1.4 and HTR2A ag -0.6.
`O=C(O)c1ccc(N2C(=O)c3ccccc3C2=O)cc1[N+](=O)[O-]` gave HTR2A ag -1.4.
`CCN1CC=C2C(C#N)=C(N)C(C#N)(C#N)C(CCc3ccccc3)C2C1` (configuration not stated) gave LANA-H2A inh 25.0*, HDAC3 inh -33.2, CTSL1 counter 6.2 and HTR2A ag 0.6.
`CCCC(NC(=O)CCl)c1ccccc1` (configuration not stated) gave LANA-H2A inh -9.3, HDAC3 inh -6.0, CTSL1 counter 22.3* and HTR2A ag 6.8.
O=C(CN1C(=O)COc2ccccc21)NCCCN1CCN(c2ccccc2F)CC1 was read as LANA-H2A inh -3.5, HDAC3 inh -7.1, CTSL1 counter 0.7 and HTR2A ag -1.8.
Screening CC(=O)Nc1ccc(NC(=O)COC(=O)c2ccc(C)s2)cc1 returned LANA-H2A inh 10.8, HDAC3 inh 1.8, CTSL1 counter 0.6 and HTR2A ag -1.5.
COc1ccc(OC)c(Nc2cc3ccccc3c(=O)[nH]2)c1 was read as LANA-H2A inh 2.8, HDAC3 inh -2.7, CTSL1 counter 69.8* and HTR2A ag -3.3.
For CCOC(=O)c1c(-c2ccco2)csc1NC(=O)COC(=O)c1cnccn1 the results were LANA-H2A inh -1.0, HDAC3 inh -0.6, CTSL1 counter 39.8* and HTR2A ag 2.9.
`Cc1nn(-c2ccccc2)c(Cl)c1C(=O)NCC1CCCO1` (configuration not stated) gave LANA-H2A inh 23.7*, HDAC3 inh 1.8 and HTR2A ag 1.9.
Screening COc1ccccc1NS(=O)(=O)c1ccc(C(=O)N2CC(C)OC(C)C2)cc1 (configuration not stated) returned LANA-H2A inh 19.8*, HDAC3 inh 0.4 and HTR2A ag 0.6.
`CC(=O)Nc1ccc(S(=O)(=O)N(C)CC(=O)OC2CCCCC2=O)cc1` (configuration not stated) gave LANA-H2A inh 58.9*, HDAC3 inh -3.9 and HTR2A ag 5.0.
Screening C=CCn1c(SCc2n[nH]c(=S)n2-c2ccccc2)nnc1-c1ccccc1 returned LANA-H2A inh 1.3, HDAC3 inh 4.0, CTSL1 counter -1.2 and HTR2A ag -0.4.
